This is part of a sample that, as a whole, favours compounds with a hit. Of some 83,000 tested, about 20% had one in any assay.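 The endpoint reported here, percent growth, reads 100 for growth as untreated, 0 for no net growth and -100 for all cells dead.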 Unmarked numbers belong to inactive results. Activity calls are given as the source filed them. The calls were made as follows: active = growth percent below 10; inactive = the rest.
Legend:
Assay in all cases: NCI-60 one-dose screen, 48 h (100 = growth as untreated, 0 = no growth, -100 = all killed)
Details in all cases: 10 µM unless noted
SK-MEL-2 melanoma = tested on: SK-MEL-2 melanoma
EKVX NSCLC = tested on: EKVX NSCLC
SN12C renal = tested on: SN12C renal
UO-31 renal = tested on: UO-31 renal
TK-10 renal = tested on: TK-10 renal
ACHN renal = tested on: ACHN renal
CAKI-1 renal = tested on: CAKI-1 renal
A498 renal = tested on: A498 renal
CCRF-CEM leukemia = tested on: CCRF-CEM leukemia
MOLT-4 leukemia = tested on: MOLT-4 leukemia
SR leukemia = tested on: SR leukemia
RPMI-8226 leukemia = tested on: RPMI-8226 leukemia
OVCAR-8 ovarian = tested on: OVCAR-8 ovarian
OVCAR-5 ovarian = tested on: OVCAR-5 ovarian
OVCAR-4 ovarian = tested on: OVCAR-4 ovarian
SK-OV-3 ovarian = tested on: SK-OV-3 ovarian
IGROV1 ovarian = tested on: IGROV1 ovarian
OVCAR-3 ovarian = tested on: OVCAR-3 ovarian
HS 578T breast = tested on: HS 578T breast
NCI/ADR-RES ovarian = tested on: NCI/ADR-RES ovarian

Row | Compound | growth (SK-MEL-2 melanoma) | growth (EKVX NSCLC) | growth (SN12C renal) | growth (UO-31 renal) | growth (TK-10 renal) | growth (ACHN renal) | growth (CAKI-1 renal) | growth (A498 renal) | growth (CCRF-CEM leukemia) | growth (MOLT-4 leukemia) | growth (SR leukemia) | growth (RPMI-8226 leukemia) | growth (OVCAR-8 ovarian) | growth (OVCAR-5 ovarian) | growth (OVCAR-4 ovarian) | growth (SK-OV-3 ovarian) | growth (IGROV1 ovarian) | growth (OVCAR-3 ovarian) | growth (HS 578T breast) | growth (NCI/ADR-RES ovarian)
1 | CCOC(=O)C1=C(N)N(c2ccccc2)C2=C(C(=O)CC(C)(C)C2)C1c1ccccc1Cl (stereo not given) | 57.7% | 74.6% | 75% | 55.3% | 100% | 69.2% | 46.7% | 99.4% | 48.4% | 25.8% | 32.5% | 22.5% | 83.6% | 86.8% | 74.6% | 90.1% | 92% | 62.7% | 93.4% | 74%
2 | C=C1CCC2C3(C)COC(c4cccc(F)c4)OC3CCC2(C)C1C/C=C1/C(=O)OCC1O (stereo not given) | -50.6% (active) | 23.1% | 4.14% (active) | -63.2% (active) | -6.05% (active) | -89.6% (active) | 11% | 118% | 16% | 7.01% (active) | 9.74% (active) | 10.5% | -52.2% (active) | 22.1% | -0.215% (active) | 60.5% | -24% (active) | -71.8% (active) | 15.9% | -18% (active)
3 | COc1cc(C2CC(c3cc(OC)c(OC)c(OC)c3)=NN2C(C)=O)ccc1OCc1ccccc1 (stereo not given) | 21.3% | 32.6% | 41.1% | 8.63% (active) | 32.1% | 28.2% | 29% | 55.1% | 40.2% | 8.79% (active) | 32.1% | 24.2% | 46.7% | 59.8% | 22.3% | 71.3% | 42.9% | 41% | 41% | 38.4%
4 | CCN(CC)c1ccc(/C=N/Nc2nc(-c3ccc(Br)cc3)cs2)c(O)c1 | 94.6% | 90.9% | 23.1% | 65.4% | 96.5% | 76.1% | 55.1% | 102% | 1.36% (active) | 12.3% | 3.58% (active) | 38.4% | 81.6% | 91.5% | 70.2% | 103% | 78.8% | 61.3% | 102% | 95.3%
5 | COc1ccc(Cc2nn(CC(=O)N/N=C/c3ccc(F)cc3)c(=O)c3c(C)noc23)cc1 | 70.5% | 29.8% | -0.271% (active) | -48% (active) | -3.12% (active) | -39.4% (active) | 10.2% | -57.5% (active) | 70.4% | 92.6% | 53.2% | 64.7% | 38.6% | 55% | -35.8% (active) | -72.1% (active) | 39.7% | 47% | 23.1% | 38.4%
6 | O=C(/C=C/Nc1ccc2oc(=O)ccc2c1)c1cc2cc(Br)ccc2oc1=O | 107% | 105% | 102% | 81.4% | 124% | 107% | 92.5% | 144% | 120% | 115% | 99.2% | 103% | 104% | 108% | 102% | 99.8% | 105% | 122% | 92.6% | 109%
7 | COc1cc(/C=C/C(=O)c2ccccc2)ccc1Oc1nc(Nc2ccc(F)cc2)nc(N(C)C)n1 | -38% (active) | 38.6% | -5.73% (active) | 27.3% | 89.8% | -4.12% (active) | 37.5% | 48.8% | 9.17% (active) | 7.1% (active) | 1.38% (active) | -8.57% (active) | 22.1% | 49.1% | 27.7% | 79.7% | 48.8% | 39.4% | 36.2% | 11.3%
8 | C#CCOc1ccc(/C=N/Nc2nc(-c3cc4cc(Br)ccc4oc3=O)cs2)cc1OC | 105% | 78.9% | 72.8% | 89.7% | 102% | 71% | 67.9% | 50.1% | 100% | 92.8% | 80.2% | 68.2% | 65.7% | 73.9% | 47.8% | 25.7% | 83.1% | 87.3% | 86.8% | 63.8%
9 | CC(=O)c1cc(C(=O)c2ccccc2)n2c1ccc1ccccc12 | 117% | 98.5% | 90.6% | 55.5% | 142% | 91.7% | 79.6% | 129% | 108% | 87.6% | 81.4% | 95.6% | 99% | 103% | 102% | 85.8% | 88.6% | 112% | 94.1% | 101%
10 | Cc1ccc(S(=O)(=O)c2nc(S(=O)(=O)c3ccc(C)cc3)c(N3CCC(O)CC3)s2)cc1 | 66.6% | 63.1% | 74% | 73.7% | 129% | 97.8% | 69.2% | 86.1% | 23.8% | 38% | 15.7% | 53.4% | 75.3% | 104% | 65% | 97.6% | 75.6% | 72.9% | 59.3% | 74.5%
11 | COc1ccc2c(c1)c(-c1cc3nc(-c4cn(C)c5ncc(Br)cc45)cc(N)n3n1)cn2C | -68.6% (active) | -51.6% (active) | -75.3% (active) | -58.1% (active) | -40.8% (active) | -92.3% (active) | -39.9% (active) | 86.8% | -29.2% (active) | -43.6% (active) | -6.89% (active) | -0.77% (active) | -48.8% (active) | -47.6% (active) | 17.3% | -55.6% (active) | -25.8% (active) | -18.6% (active) | -18.6% (active) | -30.3% (active)
12 | COc1ccc2oc(=O)c(C3(C)NC(=O)c4c(/C=C/C(=O)OC(C)(C)C)cccc4N3)cc2c1 (stereo not given) | 7.6% (active) | 37.1% | 40.6% | 25% | 56.7% | 28.6% | 39.9% | 57.8% | 32.1% | 18.1% | 26.2% | 28.5% | 37.9% | 60.9% | 41.5% | 51.2% | 41.6% | 55.4% | 60% | 36.6%
13 | O=C(N=Nc1c(O)[nH]c2ccc([N+](=O)[O-])cc12)c1ccc2nc(-c3ccccc3)[nH]c2c1 | 77% | 97.5% | 49.5% | 84.4% | 140% | 101% | 91.7% | 122% | 32.7% | 43.3% | 30.9% | 110% | 65.1% | 107% | 45.8% | 96.9% | 76.9% | -13.2% (active) | 62.6% | 103%
14 | O=C1NC(=O)/C(=C/c2ccccc2OCc2cc3ccccc3nc2Cl)S1 | 88.6% | 88% | 81.4% | 71.9% | 97.7% | 86.2% | 82.3% | 122% | 53.9% | 85.3% | 105% | 93.7% | 68.4% | 112% | 88.2% | 81.7% | 91.5% | 71.7% | 28.8% | 87.6%
15 | COc1ccc(/C=C/c2nc3ccccc3c(=O)n2CC(=O)Nc2ccc(Cl)cc2)cc1 | 99.9% | 89.3% | 55.3% | 79.5% | 116% | 50.7% | 43.1% | 118% | 108% | 82.2% | 70.8% | 84% | 27% | 92.7% | 17.2% | 78.7% | 96.5% | 50% | 23.3% | 56.1%

Reference: PubChem BioAssay (NCI)
